34 compounds from the supplement of paper PMC8975748 can be followed below.

Molecules are shown by their SMILES. Counter-ions that a name gives are not always drawn. ± gives the standard deviation of the averaged measurements.

This test deals with Saccharomyces cerevisiae BY4741 SeMeCo community. The experiment in a line: mean cell size (pixel area) (pixels); higher = larger cells. Conditions: 10 µM; 24 h; SM minimal medium. In outline:
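Yeast cells were fixed with paraformaldehyde, imaged by automated confocal microscopy and analysed in Harmony to obtain mean cell pixel area per well. They came from a four-plasmid fluorescent Saccharomyces cerevisiae BY4741 community, each plasmid complementing one auxotrophy and carrying a fluorescent marker. Before imaging, 70 µl of culture at OD600 = 0.3 was incubated for 24 h in SM medium in 384-well plates predosed acoustically with drug (final 10 µM). Values are means of 3 replicates. Same SeMeCo high-content imaging drug screen: Selleck FDA-approved drugs at 10 µM, 24 h in SM medium, 384-well plates, 3 replicates.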
The compound `Nc1ccncc1` [4-Aminopyridine] showed a mean cell size of 12.2 ± 0.16.
Compound `C[C@@H]1[C@H](O)[C@@H](C)/C=C/C=C/CC/C=C/C=C/C=C/C=C/[C@H](O[C@H]2O[C@@H](C)[C@H](O)[C@@H](N)[C@H]2O)C[C@@H]2O[C@](O)(C[C@@H](O)[C@H](O)CC[C@@H](O)C[C@@H](O)C[C@@H](O)CC(=O)O[C@H]1C)C[C@H](O)[C@H]2C(=O)O` [Nystatin (Fungicidin)] registered a mean cell size of 9.704 ± 0.046.
The compound `CN1C(=O)COc2c(C(=O)NC3CN4CCC3CC4)cc(Cl)cc21` (centres undefined) [Azasetron HCl] returned a mean cell size of 12 ± 0.075.
Compound `CN(C)C(=O)Oc1cccc([N+](C)(C)C)c1` [Neostigmine Bromide] gave a mean cell size of 11.8 ± 0.15.
Regarding `CN1c2ccccc2C(NCCCCCCC(=O)O)c2ccc(Cl)cc2S1(=O)=O` (centres undefined) [Tianeptine sodium], the mean cell size was 12.6 ± 0.24.
For `C=C[C@H]1CN2CC[C@H]1C[C@H]2[C@H](O)c1ccnc2ccccc12` [Cinchonidine], the mean cell size was found to be 12.47 ± 0.048.
`CC(=O)c1c(O)cc(C)oc1=O` [Sodium dehydroacetate] showed a mean cell size of 12.3 ± 0.038.
On to `CN1[C@@H]2CC[C@H]1C[C@@H](OC(=O)[C@H](CO)c1ccccc1)C2` [Hyoscyamine], for which the mean cell size was 12.27 ± 0.064.
`CC(=O)O[C@H]1C[C@@H]2CC[C@@H]3[C@H](CC[C@@]4(C)[C@H]3C[C@H]([N+]3(C)CCCCC3)[C@@H]4OC(C)=O)[C@@]2(C)C[C@@H]1[N+]1(C)CCCCC1` [Pancuronium dibromide] displayed a mean cell size of 12.5 ± 0.19.
Regarding `Oc1cc(Cl)ccc1Oc1ccc(Cl)cc1Cl` [Triclosan], the mean cell size worked out at 12.5 ± 0.31.
For `CN1[C@@H]2C[C@@H](OC(=O)[C@H](CO)c3ccccc3)C[C@H]1[C@@H]1O[C@@H]12` [Scopolamine HBr trihydrate] the value was 12.1 ± 0.18.
For `CCOC(=O)Nc1ccc(NCc2ccc(F)cc2)cc1N` [Retigabine] the value was 12.58 ± 0.12.
Regarding `C[C@H]1O[C@H](O[C@H]2[C@H](O)[C@@H](O)[C@@H](O)[C@H](O)[C@@H]2O)[C@@H](N)C[C@@H]1NC(=N)C(=O)O` [Kasugamycin hydrochloride], the mean cell size was 12.1 ± 0.21.
Compound `CN(C)C(=O)Oc1ccc[n+](C)c1` [Pyridostigmine Bromide] gave a mean cell size of 12.54 ± 0.1.
Turning to `CN1[C@@H]2C[C@@H](OC(=O)[C@H](CO)c3ccccc3)C[C@H]1[C@@H]1O[C@@H]12` [Scopolamine HBr], the mean cell size is 12.5 ± 0.14.
`O=[N+]([O-])C(Br)(CO)CO` [Bronopol] came in with a mean cell size of 12.2 ± 0.43.
The compound `NC(=O)CN1CCCC1=O` [Piracetam] yielded a mean cell size of 12.47 ± 0.028.
Next, `C[N+](C)(C)CCCCCCCCCC[N+](C)(C)C` [Decamethonium Bromide]: 12.47 ± 0.097.
In the case of `CC[C@@]1(O)C(=O)OCc2c1cc1n(c2=O)Cc2cc3ccccc3nc2-1` [Camptothecin], the mean cell size was determined as 12.3 ± 0.14.
The compound `COC(=O)C1=CCCN(C)C1` [Arecoline HBr] gave a mean cell size of 12.4 ± 0.29.
With `C[C@@H]1O[C@@H](O[C@H]2C[C@@H](O)[C@]3(CO)[C@H]4[C@H](O)C[C@]5(C)[C@@H](C6=CC(=O)OC6)CC[C@]5(O)[C@@H]4CC[C@]3(O)C2)[C@H](O)[C@H](O)[C@H]1O` [Ouabain], the mean cell size came out at 12.3 ± 0.32.
In turn, `Oc1cccc2cccnc12` [8-Hydroxyquinoline] had a mean cell size of 12.61 ± 0.039.
Next, `CC1(C)S[C@@H]2[C@H](N)C(=O)N2[C@H]1C(=O)O` [6-Aminopenicillanic acid]: 12.1 ± 0.25; `C[C@@H]1CC[C@H]2[C@@H](C)C(=O)O[C@@H]3O[C@@]4(C)CC[C@@H]1[C@]32OO4` [Artemisinin]: 12.3 ± 0.3; `CN1[C@@H]2CC[C@H]1C[C@@H](OC(=O)C(CO)c1ccccc1)C2` (some centres undefined) [Atropine sulfate monohydrate]: 12.26 ± 0.093.
For `CC(C)N(CCC(C(N)=O)(c1ccccc1)c1ccccn1)C(C)C` (centres undefined) [Disopyramide], the mean cell size was 12.27 ± 0.1.
`CC(C)=CCOc1c2occc2cc2ccc(=O)oc12` [Imperatorin] gave a mean cell size of 12.6 ± 0.14.
Regarding `CN[C@@H]1[C@@H](O)[C@@H](O[C@@H]2[C@@H](O)[C@H](O[C@H]3O[C@H]([C@@H](C)O)[C@@H](O)[C@H](O)[C@H]3N)[C@@H](N)C[C@H]2N)OC[C@]1(C)O` [Geneticin (G418 Sulfate)], the mean cell size came to 11.99 ± 0.045.
For `Cc1cc(C(C#N)c2ccc(Cl)cc2)c(Cl)cc1NC(=O)c1cc(I)cc(I)c1O` (centres undefined) [Closantel], the mean cell size was determined as 12.3 ± 0.27.
`CC[C@@H](C(N)=O)N1CCCC1=O` [Levetiracetam]: the mean cell size turned out to be 12.5 ± 0.14.
For `COc1ccc2[nH]cc(CCN)c2c1` [5-Methoxytryptamine] the value was 12.18 ± 0.062; for `CCN(CC)CCOC(=O)C(O)(c1ccccc1)c1ccccc1` [Benactyzine hydrochloride], 12.4 ± 0.051.
Compound `CCN1C[C@]2(OC(=O)c3ccccc3NC(C)=O)CC[C@H](OC)[C@@]34[C@@H]2C[C@@H]([C@@H]13)[C@@]1(O)C[C@H](OC)[C@H]2C[C@@H]4[C@]1(O)[C@H]2OC` [Lappaconitine] came in with a mean cell size of 12.4 ± 0.3.
`NCC(O)c1ccc(O)cc1` (racemic) [(+,-)-Octopamine HCl] returned a mean cell size of 12.3 ± 0.14.
